# The full ranking holds about 59,000 sequences; the median of the read-out is about -0.00055, and the lowest 2% start at about -2. The entries come from a sample that favours the lowest values as a whole.
# Test: Identification of proteins required for the processing of the EWS-FLI1 nascent transcript;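 also: robust z of luciferase light less the median z of siRNAs with the same seed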
# Details: TC32 Ewing sarcoma NR0B1-luc vs CMV-luc (EWS-FLI1 target promoter against control promoter), 48 h; screened at 20 nM (by protocol)
# Description: Ewing sarcoma (ES) cells depend on the EWS-FLI1 fusion transcription factor for cell survival. Using an assay of EWS-FLI1 activity and genome-wide siRNA screening we have identified proteins required for the processing of the EWS-FLI1 nascent transcript. Parallel genome-wide siRNA-mediated RNAi screens were conducted in Ewing sarcoma TC32 cell lines expressing a luciferase (luc) reporter protein driven by either the promoter of the EWS-FLI1 target gene NR0B1 (TC32-NR0B1-luc) or the CMV promoter (TC32-CMV-luc). Luciferase activity was assessed 48 hours post siRNA-transfection.
# Twenty microl of serum-free media containing Lipofectamine RNAiMax (0.05 microl) was added to wells containing siRNA (0.8 pmol). Lipid and siRNA were allowed to complex for 45 min at ambient temperature before addition of 600 cells in RPMI-1640, 20% FBS to yield final transfection mixtures containing 20 nM siRNA in RPMI-1640, 10% FBS. Luciferase expression was measured using OneGlo (Promega, Madison, WI). The genome-wide screening campaign was conducted using Ambion's human genome library version 4.1 (Ambion, Austin TX). This library targets approximately 21000 human genes, three siRNAs per gene. Each siRNA is arrayed in an individual well of a 384-well plate. Parallel transfections were conducted in TC32-NR0B1-luc and TC32-CMV-luc cell lines and luciferase expression (OneGlo, Promega) was assayed 48 h later on a PerkinElmer Envision 2104 Multilabel plate reader (PerkinElmer, Waltham, MA). Qiagen's AllStars Negative control was incorporated on all screening plates for normalization (16 wells per plate). Qiagen, Germantown, MDsiGL4 was incorporated as a positive transfection control (16 wells per plate) on all plates. […] The raw luciferase data for the NR0B1- and CMV-luc screens were normalized and z-score-MAD transformed using standard methods (Chung et al., 2008). The miRNA-like seed sequence of every siRNA was determined and the median z-score for all siRNA sequences with the same seed sequence was calculated. This z-score was subtracted from the z-score associated with each siRNA with that seed sequence to generate a seed-adjusted z-score value (Z) that was used when the results for the three siRNAs corresponding to each gene were compared (Marine et al., 2012)
row,Sequence,seed-corrected z-score
1,UCGCUGAUUAGCUUUCUCC against CUX2,0.0999
2,UUCCUUUCCACUGCCGUGU against CHRAC1,0.0577
3,UACGUUUUCAGAGUAUCAC against PDCD10,0.491
4,UUCUUUUAUUGCCUCGGGU against KISS1,0.198
5,UUACUAGAAUCCUCAAUUG against OXR1,-0.746
6,UUUGGAAGACUGGAGCAGG against CTIF,0.631
7,UGCAUGGUGAUAGUCAGGU against CD7,-0.0598
8,UUGUUACUAAGAUCAACAG against PIWIL4,-0.273
9,UGACGGAUCAGUCUUAGCC against ATP5O,-0.31
10,UCAGAUUUCAGACCGCCCA against LINC00668,0.167
11,UUCAGCAUUACUCUCUGCG against RPL17P39,-2.51
12,UGUACAAUGAGGAAGCUUC against LOC728903,-0.125
13,CUUUCAGCGUGGCUGUUCC against C6orf132,-4.94
14,AUGGUAGCGGAAGAAAUUC against TMEM205,-2.26
15,UCCUUGGACAUCAAGAGCC against C16orf91,-0.516
16,UCAAGUUCUAUGAGAUUGG against ARRB1,0.195
17,AACCUGGUAAGUCUCGAUG against PPP2R2B,-0.459
18,UUUCGUUCUUACGAGAUCC against PKHD1L1,1.16
19,AAAGAAGGAAUUGAGAUUC against RAPGEF3,0.508
20,UAUGCACAAAGUUUGUGGG against CDC42SE2,-0.65
21,UUGUUGUCAAUGUUAAUCG against SNX29P1,-0.677
22,UGAUGGUCAACUUGAUGCC against LCK,-4.01

row,Sequence,seed-corrected z-score
1,ACAGUUAUUCUGUCCAUCG against LDLRAD3,-6.33
2,UUGUUGAAAUGGAACUCCU against HOXB1,0.384
3,UUGUUGUCCAUAAUUGUCC against RNF8,1.95
4,UUCGCUUAACAUGCUCUCC against SKIL,-1.15
5,AUGAAGCUCAGUCAGGUCG against TMCC2,-2.16
6,UAAAGUAAAGAUGUCUUCC against NPIPA1,0.0914
7,AAUCAUGCCCUUUUUGUGG against FPR2,-2
8,ACUGGAACAAGAACCGUCC against PDIA5,0.508
9,UUCGGGUUGUUCUUUUUCC against TCHP,0.00716
10,UUAGGUGCGCGGCUAACUG against COL9A3,-2.65
11,AUAGGUCUGAAUGAGCUGC against PLCD3,-0.512
12,UUACGAAUGGGCAAAAUUG against ZCWPW1,-0.169
13,UAUUUCUCGAUUAUCUUCA against ICA1L,-1.21
14,UGAACCUCUAGACUCAUAG against ZDBF2,-0.0347
15,UACGUAGAUUUGGAAUUCC against ACO1,0.682
16,UCAAACACCAGGGUGAGGG against CDK18,-0.15
17,UGCUUAGCUUCUUUAACCC against PLIN2,0.638
18,UAAAUGUACCGUUUAAACC against LOC647481,0.567
19,AUAGUAACGAUCAACUCCA against NDUFA1,0.512
20,AACCUGUCAAUUAUCACUG against EBF1,0.337
21,UCGAUGGUAAGGUAAGAGC against DNMT3B,-2.25
22,AAAAGUCCUAGCAUAUUCC against ZER1,0.406

row,Sequence,seed-corrected z-score
1,UUGCUUAUUCUCUCUCACG against CAAP1,-3.02
2,UUUGUGUCCACCGUUAUAA against EVPLL,0.153
3,UCUCUAUCAGUUCUCUUGG against RBM20,-0.358
4,AAACACGUAGGGCACAUUC against SNU13,-5.96
5,AUCGUCUUGACUGUGGUCC against CEACAM1,-0.766
6,AAAUGUGAACCUGUGCUUG against MTUS2-AS1,1.42
7,UUGGAAGUCACAGUCAUCC against CST7,-0.103
8,UUCGAUUCAUGAAAUCUCC against GTF3C1,0.399
9,AUUGCAAAAGUAGAUUUAC against RPL26P30,0.181
10,UGGGUAGUUAGACUUGAUC against ZNF160,-2.52
11,UGAUUAACCAGUACUGAUG against C5orf42,0.83
12,UGGGAUAUCACCAACGACG against CCDC168,-0.371
13,AAUGGUAGAACAUCCCUGC against RIN2,-0.24
14,UAUCAUAUUUAAGAGACUG against TSSC1,0.912
15,UUCUUCUUAGAUUUAUGCC against RPL3,-2.09
16,UAGGUGAUAUCUCUCCGCC against TGM4,-0.284
17,UAGACAUACAUUGAACUCC against SPINK6,1.21
18,UCAUCAUCCAAAGAUGUAC against C20orf196,-1.47
19,UUUCUUACACCAUGAGACG against INTS4,-0.309
20,UGCUUGAACGUGUCCGUCC against LRRC4B,-0.284
21,UCAGGUAGCAGGGUAUUGG against LTA4H,-0.0663
22,UCAGCUGAUUCAUUAGAGG against TRIM44,-0.356

# Source: PubChem BioAssay AID1159506 (National Center for Advancing Translational Sciences (NCATS), 2015)
